Experimental data taken from the supplement of paper PMC12645437, “Orthogonal IMiD-Degron Pairs Induce Selective Protein Degradation in Cells” (ACS Chemical Biology, 2025).
Over roughly 8,300 sequences, “log2 fold change of degron read counts, EGFP-low vs EGFP+ sorted cells (limma voom), compound-induced degradation” has its median near -1.1; the highest 2% begin near 3.2. The entries come from a sample that favours the highest values as a whole.

T1: CRBN, Q96SW2
T1 chain: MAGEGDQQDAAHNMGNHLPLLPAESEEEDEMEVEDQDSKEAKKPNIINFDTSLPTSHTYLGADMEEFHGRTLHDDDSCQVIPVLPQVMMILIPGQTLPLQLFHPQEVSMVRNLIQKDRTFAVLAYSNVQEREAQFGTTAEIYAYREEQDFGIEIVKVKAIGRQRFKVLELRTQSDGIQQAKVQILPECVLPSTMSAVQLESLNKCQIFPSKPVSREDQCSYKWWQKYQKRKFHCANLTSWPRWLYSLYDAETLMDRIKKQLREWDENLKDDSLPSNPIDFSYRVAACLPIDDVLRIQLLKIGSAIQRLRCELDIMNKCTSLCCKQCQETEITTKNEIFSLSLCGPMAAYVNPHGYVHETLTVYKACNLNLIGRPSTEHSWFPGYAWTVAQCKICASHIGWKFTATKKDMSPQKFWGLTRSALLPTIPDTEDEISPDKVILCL

B1: 46F_47G_49P_50I_52G_53H_54E_55F_67L_, Q9UKT9 (peptide)
chain: FGCPICGHEFTQKGNLLRHIKL
B2: 46F_47W_49N_50Q_52G_53H_54T_55F_67L_, Q9UKT9 (peptide)
chain: FWCNQCGHTFTQKGNLLRHIKL
B3: 46F_47Y_49E_50Q_52G_53A_54M_55F_67L_, Q9UKT9 (peptide)
chain: FYCEQCGAMFTQKGNLLRHIKL
B4: 46F_47K_49P_50I_52G_53A_54R_55F_67L_, Q9UKT9 (peptide)
chain: FKCPICGARFTQKGNLLRHIKL
B5: 46F_47H_49P_50I_52G_53A_54R_55F_67L_, Q9UKT9 (peptide)
chain: FHCPICGARFTQKGNLLRHIKL
B6: 46F_47F_49P_50I_52G_53A_54R_55F_67L_, Q9UKT9 (peptide)
chain: FFCPICGARFTQKGNLLRHIKL
B7: 46F_47A_49P_50I_52G_53A_54R_55F_67L_, Q9UKT9 (peptide)
chain: FACPICGARFTQKGNLLRHIKL
B8: 46F_47M_49P_50I_52G_53A_54R_55F_67L_, Q9UKT9 (peptide)
chain: FMCPICGARFTQKGNLLRHIKL
B9: 46F_47C_49P_50I_52G_53A_54R_55F_67L_, Q9UKT9 (peptide)
chain: FCCPICGARFTQKGNLLRHIKL
B10: 46F_47T_49P_50I_52G_53A_54R_55F_67L_, Q9UKT9 (peptide)
chain: FTCPICGARFTQKGNLLRHIKL
B11: 46F_47Q_49P_50I_52G_53A_54R_55F_67L_, Q9UKT9 (peptide)
chain: FQCPICGARFTQKGNLLRHIKL
B12: 46F_47I_49P_50I_52G_53A_54R_55F_67L_, Q9UKT9 (peptide)
chain: FICPICGARFTQKGNLLRHIKL
B13: 46F_47D_49P_50I_52G_53A_54R_55F_67L_, Q9UKT9 (peptide)
chain: FDCPICGARFTQKGNLLRHIKL
B14: 46F_47I_49E_50I_52G_53R_54A_55F_67L_, Q9UKT9 (peptide)
chain: FICEICGRAFTQKGNLLRHIKL
B15: 46F_47N_49P_50V_52G_53A_54H_55F_67L_, Q9UKT9 (peptide)
chain: FNCPVCGAHFTQKGNLLRHIKL
B16: 46F_47R_49E_50Q_52G_53A_54M_55F_67L_, Q9UKT9 (peptide)
chain: FRCEQCGAMFTQKGNLLRHIKL
B17: 46F_47N_49D_50Q_52G_53A_54A_55F_67L_, Q9UKT9 (peptide)
chain: FNCDQCGAAFTQKGNLLRHIKL
B18: 46L_47H_49E_50I_52G_53F_54H_55C_67L_, Q9UKT9 (peptide)
chain: LHCEICGFHCTQKGNLLRHIKL

Biological target: T1, CRBN, Q96SW2
Assay: log2 fold change of degron read counts, EGFP-low vs EGFP+ sorted cells (limma voom), compound-induced degradation; higher = more compound-induced degradation of the degron-EGFP fusion; degrons are variants of IKZF1/3 zinc finger 2; compound dose not given here
Conditions: Jurkat, 18 h
[1] = compound: compound 19 (5-tert-butyl-thalidomide)
[2] = compound: compound 22 (5-morpholino-thalidomide)
[3] = compound: compound 33 (diphenyl IMiD analogue)
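Further: pooled lentiviral library of zinc finger degron-EGFP fusions in mCherry-positive Jurkat cells, FACS-sorted after compound exposure, with degron abundance counted by next-generation sequencing.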

Sequence	log2 fold change of degron read counts [1]	log2 fold change of degron read counts [2]	log2 fold change of degron read counts [3]	log2 fold change of degron read counts (compound: thalidomide)
B1	-1.93	-2.76	-2.07	-2.26
B2	-1.74	-2.28	-2.22	-1.67
B3	0.643	1.04	0.255	-1.7
B4	-2.04	-2.6	-2.42	-1.57
B5	2.37	2.5	0.881	0.851
B6	3.13	3.35	1.51	1.26
B7	3.72	2.53	-0.174	1.31
B8	-0.0501	0.185	1.05	1.11
B9	2.53	2.75	1.8	2.55
B10	1.24	2.95	1.72	3
B11	-0.209	2.05	1.18	3.55
B12	0.0922	2.32	1.27	2.63
B13	3.35	1.87	1.6	2.76
B14	-2.83	-1.59	-1.38	-0.306
B15	2.14	0.242	0.245	0.138
B16	-2.73	-3.44	-1.59	-1.56
B17	-1.89	-2.81	-2.8	-2.92
B18	1.32	1.17	1.52	1.23
